Our source for the growth inhibition values is PubChem BioAssay (NCI).

A short description of assay [1]: NCI Yeast Anticancer Drug Screen. Data for the rad50 strain (AID 155).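 Also: 0% = growth of vehicle-only cultures of the same strain.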 The following applies: S. cerevisiae rad50 strain growth inhibition; at 50.0 µM; active compounds read high. An outline of the steps:
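A DNA repair-deficient yeast mutant serves as the test organism; compound-induced growth inhibition is calculated against vehicle-treated cells.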

A short description of assay [2]: NCI Yeast Anticancer Drug Screen. Data for the mec2-1 strain (AID 157). Particulars: S. cerevisiae mec2-1 strain, at 50.0 µM, active compounds read high. An outline of the steps:
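Using mec2-1 yeast: add compound, measure growth, express inhibition versus vehicle-treated cultures.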

Assay [3] is described as follows: NCI Yeast Anticancer Drug Screen. Data for the sgs1 mgt1 strain (AID 161).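 Also: 0% = growth of cultures given vehicle only.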 Particulars: S. cerevisiae sgs1 mgt1 strain, at 50.0 µM, active compounds read high. The essentials: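 Yeast cells carrying a defined DNA-repair defect were exposed to test compounds. Growth inhibition was measured relative to vehicle-treated controls.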
Assay [4] in a line: NCI Yeast Anticancer Drug Screen. Data for the cln2 rad14 strain (AID 165).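 Also: 0% = growth equal to vehicle treated cultures.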 Particulars: S. cerevisiae cln2 rad14 strain, at 50.0 µM, active compounds read high. The essentials:
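Yeast strain cln2 rad14, bearing defects in cell cycle control and DNA repair, serves as the test system; values reflect growth inhibition compared with vehicle.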

Assay [5] in a line: NCI Yeast Anticancer Drug Screen. Data for the bub3 strain (AID 167). Particulars: S. cerevisiae bub3 mutant strain, at 50.0 µM, active compounds read high. An outline of the steps:
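Inhibition values come from growth of compound-treated mutant yeast normalised to vehicle-treated controls.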

Assay [6] is described as follows: NCI Yeast Anticancer Drug Screen. Data for the mlh1 rad18 strain (AID 175). The following applies: S. cerevisiae mlh1 rad18 strain growth inhibition; at 50.0 µM; active compounds read high. The essentials:
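Steps: expose repair-defective yeast to compound; measure growth; express inhibition against vehicle-treated controls.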

About 79,000 compounds went through this panel and 15% of them were active in at least one assay; those are over-represented in the sample as a whole. Values without a mark were called inactive. The source made the active and inactive calls. Rule as the data show it: active = growth inhibition above about 70%; inactive = the rest.

For the molecule `Nn1cnc2nccnc2c1=O`, the growth inhibition in assay [1] is 1%; in assay [2], 4.65%; in assay [3] it was -10.7%; in assay [4], -17.4%; in assay [5], 2.4%; in assay [6] it was -5.6%.

Regarding `CCCCCCCCCCCCC/C=C/CC(CC(=O)Nc1ccc(-n2c(=O)cc(C)n2C)cc1)C(=O)O` (stereo unspecified), the growth inhibition is 3.75% in assay [1]; -24.1% in assay [2]; 13.1% in assay [3]; 21.2% in assay [4]; 20.6% in assay [5]; 5.65% in assay [6].

On to `CCN1CCCC1CO` (stereo unspecified), for which the growth inhibition in assay [1] was -1.15%; in assay [2] it was -25.1%; in assay [3], -10.1%; in assay [4], 0.1%; in assay [5] it was -4.35%; in assay [6], 6.65%.

Regarding `Cc1ccc(C(=O)OC2C(OC(=O)Nc3ccccc3)OC(COC(=O)c3ccccc3)C2OC(=O)c2ccccc2)cc1` (stereo unspecified), the growth inhibition is 1.95% in assay [1]; 10.1% in assay [2]; 9.45% in assay [3]; 13.8% in assay [4]; -12.4% in assay [5]; 30% in assay [6].

Regarding `O=C(O)c1ccc([N+](=O)[O-])c(P(=O)(O)O)c1`, the growth inhibition is -5.95% in assay [1]; -7% in assay [2]; -12.2% in assay [3]; -42.8% in assay [4]; -29.6% in assay [5]; -3.5% in assay [6].

`O=S(=O)(Nc1nc2ccccc2nc1Nc1cccc2ccccc12)c1ccccc1`: the growth inhibition is -1.3% in assay [1]; -5.05% in assay [2]; 3.8% in assay [3]; -13.5% in assay [4]; -10.9% in assay [5]; -26.4% in assay [6].

As to `COc1ccc(/C=N/N2CN(C(C)C(=O)O)C(O)(CCl)N=C2N)cc1OC` (stereo unspecified), the growth inhibition was 0.95% in assay [1]; -8.95% in assay [2]; -3% in assay [3]; -27.4% in assay [4]; 5.1% in assay [5]; -1.5% in assay [6].

On to `C1=C(c2ccccc2)c2ccccc2CC1`, for which the growth inhibition in assay [1] is -10.3%; in assay [2], -7.25%; in assay [3], -0.35%; in assay [4], -3.45%; in assay [5] it was 2.2%; in assay [6], 3%.

In the case of `Clc1ccc(CSc2ccc3nncc(SCc4ccc(Cl)cc4Cl)c3c2)c(Cl)c1`, the growth inhibition was 36% in assay [1]; 5.8% in assay [2]; 15.1% in assay [3]; 36.8% in assay [4]; 15.1% in assay [5]; 17.6% in assay [6].

As to `NC(=O)c1ccccc1NC(=O)Nc1ccc(Cl)cc1`, the growth inhibition is -3.6% in assay [1]; 20.8% in assay [2]; 13.8% in assay [3]; -15.3% in assay [4]; 21.5% in assay [5]; 27% in assay [6].

With `Nc1ccc(F)c(F)c1`, the growth inhibition in assay [1] was 4.3%; in assay [2], -6.65%; in assay [3], 14.2%; in assay [4] it was -20%; in assay [5], 2.65%; in assay [6], 13.8%.

On to `CC(C)(C)NCC(CN1CCOCC1)C(=O)c1ccccc1` (stereo unspecified), for which the growth inhibition in assay [1] was 48.5%; in assay [2], 70.1% (active); in assay [3] it was 57%; in assay [4], 52.6%; in assay [5], 74.2% (active); in assay [6] it was 90.2% (active).

`CC(C)C(C(=O)O)N1C(=O)c2ccccc2C1=O` (stereo unspecified): the growth inhibition in assay [1] was -16.2%; in assay [2], -1.5%; in assay [3], -12.2%; in assay [4] it was -31.6%; in assay [5], -16.1%; in assay [6] it was -4.15%.

Take `COCC1CCCCC1O` (stereo unspecified): the growth inhibition in assay [1] is -9.95%; in assay [2], 7.15%; in assay [3], 3.05%; in assay [4] it was 26.8%; in assay [5] it was 18.1%; in assay [6], -2.35%.

`Cc1ccc(NC(=O)COc2ccc(Cl)cc2)c(C)c1`: the growth inhibition is 2.9% in assay [1]; 11% in assay [2]; 12.8% in assay [3]; 9.45% in assay [4]; 16.2% in assay [5]; 0.75% in assay [6].

Regarding `CC1OC(OC2C(OC3C(OC4CCC5(C)C(CCC6(C)C5CC=C5C7CC(C)(C)CCC7(C(=O)O)CCC56C)C4(C)C)OCC(O)C3O)OC(CO)C(O)C2O)C(O)C(O)C1O` (stereo unspecified), the growth inhibition in assay [1] is 92.8% (active); in assay [2], 94.4% (active); in assay [3], 94.3% (active); in assay [4], 92.3% (active); in assay [5], 93.8% (active); in assay [6] it was 93.8% (active).

Regarding `Clc1ccc(OCCSCCOc2ccc(Cl)cc2)cc1`, the growth inhibition in assay [1] is 8.85%; in assay [2], -17.8%; in assay [3], 12.5%; in assay [4] it was -22.1%; in assay [5], 0.9%; in assay [6] it was 2.35%.

`CC(C)C(O)C(C)(C)C(O)C#N` (stereo unspecified): the growth inhibition in assay [1] is 18.1%; in assay [2] it was -1.2%; in assay [3] it was -0.1%; in assay [4], -2.45%; in assay [5], 0.4%; in assay [6] it was 7.7%.

Turning to `O=C(O)CCC(=O)NC(c1ccccc1)(c1ccccc1)c1ccccc1`, the growth inhibition in assay [1] is -17.4%; in assay [2] it was -9.45%; in assay [3], -0.15%; in assay [4] it was -37.1%; in assay [5] it was 3.2%; in assay [6], 3.1%.

As for `CCCCNC(C)=O`, the growth inhibition was 4.5% in assay [1]; -9.15% in assay [2]; -18.5% in assay [3]; -21.6% in assay [4]; -0.95% in assay [5]; -1.7% in assay [6].

Regarding `Cc1[nH]c(=O)[nH]c1C(=O)c1ccc(-n2ccnc2)cc1`, the growth inhibition was -1.45% in assay [1]; -9.75% in assay [2]; 16.1% in assay [3]; 16.2% in assay [4]; 5.25% in assay [5]; -9.15% in assay [6].
